Source: PubChem BioAssay (several laboratories)
Only some compounds are listed: those with a hit (about 1.8% of all), similar ones and a draw of the others.
AI-2 QS mod: modulators of Vibrio harveyi AI-2 quorum sensing system. Vibrio harveyi JMH597 AI-2 luminescence/OD600 ratio, 9 h; active compounds read low; strain lacks LuxN and CqsS sensors; 0 = neutral-control median. activity change, % at 7.5 µM. 0.4% of 300,000 active. AID 2094; in the data active means activity change below about -75%, passing the limit was not always enough; inconclusive means no clear call, values can overlap the other calls;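 further: luminescence divided by OD600 gain over 9 h not by final OD600 alone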
aDG glyco up: alpha-DG glycosylation activation. Pro5-aDG cells, alpha-DG glycosylation AlphaScreen (IIH6); 0% Pro5, 100% B10-LARGE cell signal. activation, % at 10 µM. 0.22% of 360,000 active. AID 624168;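 active means activation of at least 8% versus controls, or a plate z-score of at least 8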;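 further: Pro5 are CHO cells carrying HIG-tagged alpha-DG that lacks glycosylation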
Bfl-1 A1 inh: inhibitors of the anti-apoptotic protein A1, read as caspase activation | MEF A1-2A-BIM cells, Caspase-Glo 3/7 luminescence, 3 h; percent of clofoctol response, vehicle zero | caspase activation, % (no concentration beside the values) | 0.066% of 330,000 active;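 active means over half of replicate activation scores above 10%, or exactly half above 10 with the replicate mean above 10; inconclusive means replicate mean below 10 yet half the replicates above 10; inactive means over half of replicates below 10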
Mot1-301 SUMO: SUMOylation pathway inhibition by Mot1-301 growth rescue | growth rescue, % at 18.8 µM | 1% of 320,000 active | S. cerevisiae Mot1-301 growth rescue, ATP luminescence, 38.5C; percent above DMSO median, 100 means doubled;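 active means every valid replicate shows activation above 250% relative to neutral control wells; inactive means the rest, any valid replicate at or below 250%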;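 further: OY570 slx delta 5 strain wells were the positive control but not used for scaling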
ARNT-TACC3 inh: disruptors of human ARNT/TACC3 interaction | Q9Y6A5 | AlphaScreen His-ARNT PAS-B/GST-TACC3 binding, luminescence; TACC3 fragment carries E629A point mutation | inhibition, % at 9.99 µM | 0.66% of 390,000 active;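 active means mean inhibition of replicates at least 50% and at least half of replicates each reaching 50%; inconclusive means half or more replicates reach 50% but mean below 50%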;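 further: 0% = complete ARNT plus TACC3 wells and 100% = ARNT alone without TACC3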
aDG glyco conf: confirmation of alpha dystroglycan glycosylation activators | shares compounds with aDG glyco up | Pro5-aDG cells, alpha-DG glycosylation, IIH6 AlphaLISA; scaled to LARGE-overexpressing B10 cells as 100% | activation, % at 10 µM (by protocol) | 17% of 600 active | AID 651671;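 active means activation of at least 7% in one or more replicates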;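 further: cells exposed to compound for two days before detection; 0% = DMSO-treated Pro5 cells and 100% = DMSO-treated B10-LARGE cells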
* marks the source's active call; other numbers are inactive results; ? = inconclusive; nt = not tested or not shown.

SMILES	AI-2 QS mod	aDG glyco up	Bfl-1 A1 inh	Mot1-301 SUMO	ARNT-TACC3 inh	aDG glyco conf
O=C(OCc1ccccc1)N1CCC2CC1c1cc(N3CCCCC3)ccc12 (stereo not given)	nt	5.9*	nt	nt	nt	-1.1
CCc1nc2ccc(C(=O)NC3CCN(Cc4ccccc4)CC3)cn2c1N(C)Cc1cc2ccccc2s1	nt	6.4*	nt	nt	nt	10.9*
Cc1cc(C)cc(N=Cc2[nH]c3ccc(Br)c(Cl)c3c2O)c1	31.9	5.9*	-0.1	-14.2	2.0	-1.0
Cc1ccc(OCc2nnc(SCC(=O)O)n2-c2ccccc2)cc1	-8.0	-0.1	0.0	-7.4	-5.8	nt
CC/C(=N\NC(=O)C1CCCC1)c1ccc(Br)cc1	-0.6	8.8*	0.2	22.9	12.2	-0.6
O=C(COc1ccc2ccc(=O)oc2c1)N1CCN(C(=O)C2COc3ccccc3O2)CC1 (stereo not given)	37.1	7.8*	0.2	-2.5	4.1	0.1
COc1ccc(CCNC(=O)c2cc3c(=O)n4ccccc4nc3n(CCN3CCOCC3)c2=N)cc1	4.5	8.1*	-0.9	1.9	-3.0	0.5
CN1/C(=C\C(=O)c2ccco2)C(C)(C)c2ccccc21	12.2	4.3*	-1.6	-7.7	0.1	0.3
O=C(OCC(O)C(O)C(O)COC(=O)c1ccccc1)c1ccccc1 (stereo not given)	nt	-0.2	nt	nt	-0.1	nt
COC(=O)c1ccc(-n2c(C)cc(-c3csc(NC(=O)c4ccc(S(=O)(=O)N(C)C)cc4)n3)c2C)cc1	17.8	10.7*	0.0	-15.1	-10.3	0.2
CCN1C(=O)/C(=C2\SC(=S)N(c3c(C)n(C)n(-c4ccccc4)c3=O)C2=O)c2ccccc21	-3.0	0.1	0.0	-4.2	14.8	nt
Cc1ccc(S(=O)(=O)NC(=O)NCc2ccccn2)cc1	11.7	51.4*	0.6	0.0	18.8	-0.6
c1ccc(-c2csc(Nc3ncccn3)n2)cc1	20.3	-0.2	-6.8	9.7	-2.4	nt
CSc1nc2n(n1)C(c1cccc(F)c1)C(C(=O)Nc1ccc(C)cc1C)=C(C)N2 (stereo not given)	9.8	0.2	0.3	-8.9	-2.4	nt
NC(=O)C1CCN(Cc2ccc(OCc3ccccc3)cc2)CC1	-9.6	0.2	-0.6	8.4	-1.7	nt
Cc1ccccc1OCC(=O)N/N=C/c1ccc([N+](=O)[O-])o1	-13.0	7.9*	-0.2	10.1	nt	3.3
O=C(CNc1cccc([N+](=O)[O-])c1)N/N=C/c1ccc([N+](=O)[O-])o1	28.0	18.9*	-0.6	1.9	-6.0	4.7*
CC1(NC(=O)Nc2cc([N+](=O)[O-])ccc2O)CCS(=O)(=O)C1 (stereo not given)	nt	6.9*	0.6	-3.8	-4.6	0.2
C=CCNC(=S)NNC(=O)CCC(O)CCCCC (stereo not given)	10.6	8.4*	0.6	6.4	5.3	2.4
CCC(C(=O)N1CCN(C(=O)c2ccco2)CC1)n1sc2ccccc2c1=O (stereo not given)	7.3	0.3	-0.2	-3.1	-1.8	nt
COc1ccc(NC(C)=O)cc1S(=O)(=O)NCc1ccc2c(c1)OCO2	nt	0.2	nt	nt	nt	nt
CC1CC1C(=O)Nc1cc(C(F)(F)F)ccc1N1CCOCC1 (stereo not given)	10.0	0.1	0.5	3.9	2.4	nt
O=C(N/N=C/c1ccc([N+](=O)[O-])o1)c1ccccc1-n1cccc1	-20.4	3.3*	0.2	2.5	nt	2.5
Cc1cccc2cc(CN(CCCN(C)C)C(=S)NCCc3ccccc3)c(=O)[nH]c12	7.1	4.7*	0.0	-4.4	-0.1	0.6
CCc1nnc(NC(=O)c2ccc(OC)cc2OC)s1	20.1	-0.2	-2.4	-2.5	-1.5	nt
SMILES	AI-2 QS mod	aDG glyco up	Bfl-1 A1 inh	Mot1-301 SUMO	ARNT-TACC3 inh	aDG glyco conf
CCOC(=O)C1CCN(Cc2cc(C(C)C)c(O)c(C(C)C)c2)CC1	5.0	6.4*	0.0	-8.2	0.1	1.1
COCC#Cc1cnc2c(c1)C(=O)N([C@@H](C)CO)C[C@@H](C)[C@@H](CN(C)Cc1ccc(F)cc1)O2	nt	nt	nt	nt	0.1	nt
COc1ccc2nc(NC(=O)C3CCN(S(=O)(=O)c4cccnc4)CC3)sc2c1	?	0.2	0.3	-1.8	-3.2	nt
Cc1cc(NC(=O)CSc2c3c(nc4ccccc24)CCC3)no1	0.6	8.2*	-0.7	11.9	24.1	-1.0
COc1ccc(-c2cc(C(F)F)n3ncc(C(=O)N4CCc5ccccc54)c3n2)cc1	16.1	0.1	-0.3	-5.8	19.1	nt
CC[C@]12c3[nH]c4ccc(Cl)cc4c3CCN1C(=O)[C@@H](CC(=O)NCCc1ccccn1)C[C@@H]2C(=O)N1CCN(C(=O)C2CC2)CC1	nt	7.9*	nt	nt	3.1	2.0
Cc1cc(-c2csc(NC(=O)c3cccc(S(=O)(=O)N(C)C)c3)n2)c(C)n1-c1ccccc1	18.5	10.8*	-0.2	35.6	-8.0	1.3
CCCNC(=O)N1[C@@H]2Cn3c(ccc(-c4ccccc4OC)c3=O)[C@H]1[C@@H](C(=O)NCC)[C@@H]2CO	nt	nt	nt	nt	1.6	nt
Cc1ccc(-c2cnc3n2CCCCC3)cc1	11.5	0.7	-1.2	-6.7	9.9	nt
CCCCC1=CC2=CC(=O)C(C)(OC(=O)CC)C(=O)C2=CN1CCOC (stereo not given)	19.6	0.0	0.2	63.2	12.4	nt
O=c1c(O)c(-c2ccccc2)oc2cc(O)cc(O)c12	nt	-0.1	nt	nt	-0.8	nt
Cc1nc2nc[nH]n2c(=O)c1NS(=O)(=O)c1ccc(F)cc1	15.9	0.2	-0.6	13.4	-19.0	nt
CC1(C(=O)N/N=C/c2ccc([N+](=O)[O-])o2)CC1(Br)Br (stereo not given)	-66.7	4.6*	0.4	7.4	2.8	1.5
